# Reference: PubChem BioAssay (NCATS)
# Inconclusive results are not listed. Entries that show only a call come without a potency. Active and inactive are the calls of the source. The call rests on the fitted dose curve; in most records, active means well fitted inhibition curve with a large enough effect; inconclusive means small, poorly fitted or top-dose-only effect, or effect the other way; inactive means no such curve, though single readings can be large or run the other way.
# Experiment: Quantitative high throughput screen for delayed death inhibitors of the malarial parasite plastid, 96 hour incubation (AID 488745); further: nearly all actives have a fitted effect of over 70% in size
# Conditions: Plasmodium falciparum growth; series mostly up to 28.7 µM
# From the text: NIH Molecular Libraries Probe Production Network [MLPCN]
# NIH Chemical Genomics Center [NCGC]
# Assay Provider: David Fidock and Eric Ekland, Columbia University
# The goal of this screen is to discover new antimalarial compounds that act by inhibiting the development of the apicoplast in the malarial parasite Plasmodium falciparum. The biochemical processes that make this organelle essential for erythrocytic stage parasites are not well understood. However, antibiotics such as azithromycin and tetracycline, which target the apicoplast translational machinery, have a potent antimalarial effect.
# We have developed a cell-based assay that measures parasite growth based on the expression of an integrated copy of a firefly luciferase reporter. To detect small molecules that cause this 'delayed death' phenotype, erythrocytes infected with the luciferase-expressing parasites were incubated with compounds for either one or two generations, corresponding to 48 and 96 hours, respectively. Compounds that inhibit parasite growth in the second generation, but not the first, should be enriched in antimalarials that target the apicoplast. Growth inhibition is detected by a decrease in luciferase activity
# Four microliters of culture medium (RPMI 1640 with 0.5% w/v Albumax (GIBCO), 24 mM sodium bicarbonate and 10 ug/mL gentamycin) were dispensed by a Multi-drop Combi into white solid 1536-well plates (Grenier) and 23 nL compound was added by a pin tool. Four microliters of infected erythrocytes (2% hematocrit, 0.1% parasitemia final concentration) in culture medium were dispensed and the plates incubated for 96 hours at 37 C in 5% CO2. Two microliters of luciferase detection reagent was added and luminescence was detected by a ViewLux (PerkinElmer) reader
# Potency means the concentration at half of the fitted maximal effect.
row,Compound,Potency
1,COc1cc2nc(N3CCN(C(=O)C4COc5ccccc5O4)CC3)nc(N)c2cc1OC (stereo not given),3.29 µM (active)
2,CCc1cccc2c3c([nH]c12)C(CC)(CC(=O)O)OCC3 (stereo not given),inactive
3,O=C(CCCN1CCC(O)(c2ccc(Cl)cc2)CC1)c1ccc(F)cc1,7.38 µM (active)
4,Cc1cc(C(C)(C)C)cc(C)c1CC1=NCCN1,inactive
5,Cn1cnc2c1c(=O)[nH]c(=O)n2C,inactive
6,COc1ccc2[nH]cc(CCNC(C)=O)c2c1,inactive
7,Nc1ccn([C@H]2CC[C@@H](CO)O2)c(=O)n1,inactive
8,COc1ccccc1OCC(O)CN1CCN(CC(=O)Nc2c(C)cccc2C)CC1 (stereo not given),inactive
9,CN1C(C(=O)Nc2ccccn2)=C(O)c2ccccc2S1(=O)=O,inactive
10,OCCN(CCO)c1nc(N2CCCCC2)c2nc(N(CCO)CCO)nc(N3CCCCC3)c2n1,10.4 µM (active)
11,CS(=O)(=O)Nc1ccc([N+](=O)[O-])cc1Oc1ccccc1,inactive
12,CN1CCC(=C2c3ccccc3CC(=O)c3sccc32)CC1,inactive
13,Clc1ccc(C(c2ccccc2Cl)C(Cl)Cl)cc1 (stereo not given),inactive
14,NC12CC3CC(CC(C3)C1)C2,inactive
15,Cc1cc(C(C)(C)C)c(O)c(C)c1CC1=NCCN1,inactive
16,CC(C)NCC(O)c1ccc(O)c(O)c1 (stereo not given),inactive
17,NC(=O)OCC(COC(N)=O)c1ccccc1,inactive
18,CCOC(=O)c1ncn2c1CN(C)C(=O)c1cc(F)ccc1-2,inactive
19,CN1C2CCC1CC(OC(=O)C(CO)c1ccccc1)C2 (stereo not given),inactive
20,Cc1cnc(C(=O)NCCc2ccc(S(=O)(=O)NC(=O)NC3CCCCC3)cc2)cn1,inactive

row,Compound,Potency
1,CCC1(c2ccccc2)C(=O)NCNC1=O,inactive
2,O=C1c2c(O)ccc(O)c2C(=O)c2c(NCCNCCO)ccc(NCCNCCO)c21,1.31 µM (active)
3,CN(C)CCOC(c1ccccc1)c1ccccc1,inactive
4,Cc1ccccc1N1C(=O)c2cc(S(N)(=O)=O)c(Cl)cc2NC1C (stereo not given),inactive
5,NC(=O)NO,inactive
6,CN(Cc1cnc2nc(N)nc(N)c2n1)c1ccc(C(=O)N[C@@H](CCC(=O)O)C(=O)O)cc1,inactive
7,CC(COc1ccccc1)N(CCCl)Cc1ccccc1 (stereo not given),inactive
8,CC(C(=O)O)c1cccc(C(=O)c2ccccc2)c1 (stereo not given),inactive
9,CC(CCc1ccc(O)cc1)NCCc1ccc(O)c(O)c1 (stereo not given),5.86 µM (active)
10,NS(=O)(=O)c1cc2c(cc1Cl)NCNS2(=O)=O,inactive
11,COc1nc(C)nc(Cl)c1NC1=NCCN1,inactive
12,NCCS(=O)(=O)O,inactive
13,COc1ccccc1N1CCN(CC(O)COc2cccc3ccccc23)CC1 (stereo not given),inactive
14,CC(C)(Oc1ccc(C2CC2(Cl)Cl)cc1)C(=O)O (stereo not given),inactive
15,COc1ccc(C2CNC(=O)C2)cc1OC1CCCC1 (stereo not given),inactive
16,NCCc1cnc[nH]1,inactive
17,CN(C)CCCN1c2ccccc2CCc2ccc(Cl)cc21,3.29 µM (active)
18,NC(CO)C(=O)NNCc1ccc(O)c(O)c1O (stereo not given),inactive
19,O=C(C1CCCCC1)N1CC(=O)N2CCc3ccccc3C2C1 (stereo not given),inactive
20,CCCCc1oc2ccccc2c1C(=O)c1cc(I)c(OCCN(CC)CC)c(I)c1,8.28 µM (active)
